# Laboratory results from paper PMC5540273 (PLoS ONE, 2017).
# Assays:
# Details in all cases: concentration: 1 μM, replicates: in singlicate; n = 1
# [1] = tested on: RPS6KA5(Kin.Dom.2-C-terminal)
# [2] = tested on: T1, RSK1(Kin.Dom.1-N-terminal)
# T1 construct: gene RPS6KA1
# [3] = tested on: T2, RSK1(Kin.Dom.2-C-terminal)
# T2 construct: gene RPS6KA1
# [4] = tested on: T3, RSK2(Kin.Dom.1-N-terminal)
# T3 construct: gene RPS6KA3
# [5] = tested on: T4, RSK2(Kin.Dom.2-C-terminal)
# T4 construct: gene RPS6KA3
# [6] = tested on: T5, RSK3(Kin.Dom.1-N-terminal)
# T5 construct: gene RPS6KA2
# [7] = tested on: T6, RSK3(Kin.Dom.2-C-terminal)
# T6 construct: gene RPS6KA2
# [8] = tested on: T7, RSK4(Kin.Dom.1-N-terminal)
# T7 construct: gene RPS6KA6
# [9] = tested on: T8, RSK4(Kin.Dom.2-C-terminal)
# T8 construct: gene RPS6KA6
# S6K1 = tested on: S6K1
# SBK1 = tested on: SBK1
# SGK2 = tested on: SGK2
# SGK3 = tested on: SGK3
# SGK = tested on: SGK
# SIK2 = tested on: SIK2
# SIK = tested on: SIK
# SLK = tested on: SLK
# SNARK = tested on: T9, SNARK
# T9 construct: gene NUAK2
# SNRK = tested on: SNRK
# SRC = tested on: SRC
# 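Note: KINOMEscan kinase panel screen.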
Compound,%Inh [1] [%],%Inh [2] [%],%Inh [3] [%],%Inh [4] [%],%Inh [5] [%],%Inh [6] [%],%Inh [7] [%],%Inh [8] [%],%Inh [9] [%],%Inh (S6K1) [%],%Inh (SBK1) [%],%Inh (SGK2) [%],%Inh (SGK3) [%],%Inh (SGK) [%],%Inh (SIK2) [%],%Inh (SIK) [%],%Inh (SLK) [%],%Inh (SNARK) [%],%Inh (SNRK) [%],%Inh (SRC) [%]
Cn1cc(-c2ccc3c(c2)CCN3C(=O)Cc2cccc(C(F)(F)F)c2)c2c(N)ncnc21 [GSK2606414],0,0,2,18,0,0,0,0,12,4,9,1,21,19,0,0,14,14,1,5
Cl.Cl.c1ccc(-c2cc3ccncc3cc2OC2CCNCC2)cc1 [GSK1122999],8,22,21,9,55,0,6,0,30,7,12,7,11,0,0,0,40,23,14,0
c1ccc(-c2ccc3c(-c4ccnc(Nc5ccc6c(c5)OCCO6)n4)cnn3n2)cc1 [GW818941],7,0,2,0,23,0,3,0,4,3,7,0,8,12,10,3,20,4,0,0
CCn1c(-c2ccncc2)nc2cnccc21 [SB-735216],0,19,16,19,34,8,40,14,39,32,20,19,28,5,0,19,8,21,17,0
O=C(Nc1n[nH]c2nc(-c3ccco3)c(Br)cc12)c1ccc(CN2CCCC2)cc1.O=C(O)[C@H](O)[C@@H](O)C(=O)O [SB-742352],0,5,0,3,0,0,0,13,0,11,12,1,0,17,3,0,25,0,0,22
Fc1cccc(COc2ccc(Nc3ncnc4sc(-c5ccc[nH]5)cc34)cc2Cl)c1 [GW707818],20,25,8,0,0,0,5,0,5,0,0,0,19,0,0,0,24,15,1,0
CN1CCC(n2cnc(-c3ccc(F)cc3)c2-c2ccnc(NC3CCNCC3)n2)CC1 [SB-229482],0,17,23,9,43,18,30,0,51,25,0,87,0,0,0,12,0,0,1,0
COc1ccc(NC(=O)Nc2ccc(C)c(-c3ccc(C(=O)Nc4ccncc4)cc3)c2)cc1 [GSK1398475],0,16,3,0,0,0,0,0,22,0,0,0,10,0,0,7,0,0,0,0
Cc1ccc(NC(=O)c2cccc(C#N)c2)cc1-c1ccc(C(=O)Nc2ccncc2)cc1 [GSK1398463],1,24,0,0,6,9,0,0,1,11,0,10,2,0,15,0,0,0,17,26
CS(=O)(=O)CCNCc1nc(-c2ccc3ncnc(Nc4ccc(OCc5cccc(F)c5)c(Cl)c4)c3c2)cs1.Cl [GW583340],9,22,10,0,0,0,11,0,25,6,0,0,0,0,0,0,20,0,0,0
